This passage reports binding signal results from publication PMC7819943, “Rice protein-binding microarrays: a tool to detect cis-acting elements near promoter regions in rice”.

In all, about 68,000 sequences were measured (“fluorescence intensity (a.u.)”: median about 9,100, highest 2% from about 16,000 on). This is one part of a sample in which the highest values are shown more often than they occur.

Sequence of OsWRKY34 (Q0JBA9 entry or part of it): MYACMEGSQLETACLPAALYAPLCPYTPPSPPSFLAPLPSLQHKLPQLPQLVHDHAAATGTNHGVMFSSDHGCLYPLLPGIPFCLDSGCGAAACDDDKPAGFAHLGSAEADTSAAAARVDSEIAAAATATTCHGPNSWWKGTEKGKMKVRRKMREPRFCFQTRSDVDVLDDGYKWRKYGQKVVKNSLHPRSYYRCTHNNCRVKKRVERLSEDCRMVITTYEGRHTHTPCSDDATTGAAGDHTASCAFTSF

The test concerns the target OsWRKY34 (Oryza sativa, UniProt Q0JBA9 1-250). The experiment in a line: protein-binding microarray (RPBM); PBS, 2% BSA, 51.3 ng/ul salmon testes DNA, 50 uM zinc acetate, 200 nM TF, 25 C, 1 h; high values mean tight binding. To be noted: protein: recombinant; tags: N-terminal polyhistidine and DsRed monomer fusion (pET32a); label: CyDye5-dUTP incorporated in the synthesized complementary strand; 3' TTTTT single-stranded linker to array surface; dsDNA, one strand shown. In outline: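 Polyhistidine-tagged DsRed fusions of transcription factors, joined at the N-terminus, were expressed in E. coli BL21-CodonPlus and isolated on Ni–NTA. They were incubated at 200 nM for 1 h at 25 °C on a custom Agilent array, double-stranded and BSA-blocked, in PBS with 2% BSA, salmon testes DNA and 50 µM zinc acetate. The binding signal is per-feature fluorescence intensity (arbitrary units) read on an Axon 4000B scanner after washing.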
In the case of “GAAATGAGGGGTGGGATTGGGATTGGGATTGGAAAATGAACGGAGTCACCTAGTGCAG”, the binding signal is 11800 fluorescence intensity (a.u.).
For the sequence “GGGCGGAGGCGGGGATCGCGGCGGGAGGGGTGGATCCATGCGGAGTCACCTAGTGCAG”, the binding signal is 17400 fluorescence intensity (a.u.).
Next, “TCGAAATGTTTGACACCGTTGACTTTTTAGCATATGTTTGCGGAGTCACCTAGTGCAG”: 33700 fluorescence intensity (a.u.); “TTATGCCAGCCATTTCACTTTTTCCCACGTTTTGTCATTTCGGAGTCACCTAGTGCAG”: 18900 fluorescence intensity (a.u.).
Next, “AATAGATCACCACATTCAATGCAGTTCTTCCGATTAAATTCGGAGTCACCTAGTGCAG”: 9730 fluorescence intensity (a.u.); “GTATGTGGGTGGTGGTATTTTTTTTATCCTGGTTACGACCCGGAGTCACCTAGTGCAG”: 19700 fluorescence intensity (a.u.); “AGTTTTTTTTTCAGCTTTTTGGTTTCTTTTGCTGTTGTTTCGGAGTCACCTAGTGCAG”: 10300 fluorescence intensity (a.u.).
“CGGCGCGGCGGAAGGAGGAGGGGTGGTGGATTCGTAGGGGCGGAGTCACCTAGTGCAG”: the binding signal is 14600 fluorescence intensity (a.u.).
Under “TCTTTCCTGTTTCCGCTTGGTTTTCCGGTGTTTATTTTGTCGGAGTCACCTAGTGCAG” stands 14200 fluorescence intensity (a.u.); under “TAGCTTAATATTTTTTTTCTCGCTAGCTTTATTTAAAATGCGGAGTCACCTAGTGCAG”, 8170 fluorescence intensity (a.u.).
Under “ATTCCTCCGCCACAACACCACGCTGACCACAGTCCACCGTCGGAGTCACCTAGTGCAG” stands 8360 fluorescence intensity (a.u.).
With “GTTTACTCCAAGATTCACATTTGACTTTCTTATGCCATAGCGGAGTCACCTAGTGCAG”, the binding signal was 9170 fluorescence intensity (a.u.).
Under “TATCCACATACCACCTCTCCATTGGACCACAGTTTCTCTCCGGAGTCACCTAGTGCAG” stands 8340 fluorescence intensity (a.u.); under “ATGAGGGGTCGGGGTTGGGCGGCGTGGGCACGGGCTCGAGCGGAGTCACCTAGTGCAG”, 13000 fluorescence intensity (a.u.); under “AATTGGGTTCGAATTTTTCTCTGGTTCGCTTGTGATTTTGCGGAGTCACCTAGTGCAG”, 8240 fluorescence intensity (a.u.).
Under “TTTTTGGGTTGGGTTGGGGACGCGCTGTTTCGACGTGGGGCGGAGTCACCTAGTGCAG” stands 19000 fluorescence intensity (a.u.); under “ATGACGCCGTTGACTTTTTAACAAACGTTTGACCATTCGTCGGAGTCACCTAGTGCAG”, 21700 fluorescence intensity (a.u.).
Under “GTTGACCGTTGACCTTTTTGTGGGTCAACTCAATCAAGACCGGAGTCACCTAGTGCAG” stands 16600 fluorescence intensity (a.u.); under “GGTTTTCATGGTGCTGTGGATGTTCACTAGCTTTGGAGGGCGGAGTCACCTAGTGCAG”, 10900 fluorescence intensity (a.u.).
“CATTCCGGTTGGTGTTTTTCGCTTGATTTGTACTACTATTCGGAGTCACCTAGTGCAG”: the binding signal was 18500 fluorescence intensity (a.u.).
Under “CCCACCTCCACCTCCGCCGGCCGGTACGTTTATCCACTGACGGAGTCACCTAGTGCAG” stands 9030 fluorescence intensity (a.u.).
On to “AAAGATCGCTTTTTCCGTGGTAGGCTTCTCCATTTTATTTCGGAGTCACCTAGTGCAG”, for which the binding signal was 10700 fluorescence intensity (a.u.).
Next, “TCCTCGCGACCTTAATTTACTCCTCCAATGGCCGCCGCTGCGGAGTCACCTAGTGCAG”: 8600 fluorescence intensity (a.u.).
Under “AGTCAATATCTTGCTTTGATACCTTTTTTTTTGCATTTTTCGGAGTCACCTAGTGCAG” stands 8050 fluorescence intensity (a.u.); under “CTAGTTTTGGTCTTGTGATAGGTTATTTGCTTACGATTATCGGAGTCACCTAGTGCAG”, 9430 fluorescence intensity (a.u.); under “AATACTCCCTCCGTTTCGAAATATTTGACGCCGTTGACTTCGGAGTCACCTAGTGCAG”, 12400 fluorescence intensity (a.u.).
For “GTTGCAAAAGAGGCCTCTGACATGGTTCTTGCTGATGACACGGAGTCACCTAGTGCAG”, the binding signal is 8450 fluorescence intensity (a.u.).
Next, “CCAACTCCGAACGCCTCTTCTTCTCCTCACCGCCGCCGAACGGAGTCACCTAGTGCAG”: 9650 fluorescence intensity (a.u.); “TCCGGTTGTTTGCCGTGGCACTTCCTTTCTCCCTATTGGCCGGAGTCACCTAGTGCAG”: 8260 fluorescence intensity (a.u.).
Regarding “ATCCCCAGCCTCCAATACCGGTCCCGTGCTTGTTTTTCTTCGGAGTCACCTAGTGCAG”, the binding signal is 9470 fluorescence intensity (a.u.).
Under “AATCTGACTGAAGTATGTACTTTGTGTTGACCAATTTGGCCGGAGTCACCTAGTGCAG” stands 10200 fluorescence intensity (a.u.).
Next, “TTCCTGGTTGCTTCTTTTGCAGTTTTTTTTTTCCCTTCCTCGGAGTCACCTAGTGCAG”: 10100 fluorescence intensity (a.u.); “CCACGCTATCCCATGCGATTCGAGAAGGTTCCACACACACCGGAGTCACCTAGTGCAG”: 8430 fluorescence intensity (a.u.).
For “ATTCTGTTGCGTCATCATGTTCCTGTCTACAGAGCTATACCGGAGTCACCTAGTGCAG”, the binding signal is 8840 fluorescence intensity (a.u.).
Under “TCCTCTTCGCCGGCTGCCGCTCCTCTCCCCGCTCGTCTTTCGGAGTCACCTAGTGCAG” stands 9440 fluorescence intensity (a.u.).
Under “ACCTCGTACCTCGCCGCTGTTCCGTTCCGTGCTCTGTGTCCGGAGTCACCTAGTGCAG” stands 18700 fluorescence intensity (a.u.); under “GATGACGTTGTTAACTTTTTATCACACGTTTGACCATTCGCGGAGTCACCTAGTGCAG”, 8510 fluorescence intensity (a.u.); under “GGTTTTTTTTGGATTTATTGCTTTGTCACGTCTGGATCGTCGGAGTCACCTAGTGCAG”, 20500 fluorescence intensity (a.u.).
Next, “TATAACACCAATGACTCTATCTTCATCCGCATGCGTGCCGCGGAGTCACCTAGTGCAG”: 9390 fluorescence intensity (a.u.); “ATTGTTCGTCGAACTTTATCATATTATTAATCATCATATACGGAGTCACCTAGTGCAG”: 8960 fluorescence intensity (a.u.).
Consider “TTTTTTTTCTGTTAGTACTGTTTTTGGTCCAAACATCTTTCGGAGTCACCTAGTGCAG”, for which the binding signal is 8180 fluorescence intensity (a.u.).
As for “ATGGAGGCGGTGGTCGGAGGTGGCAGACGATGCTCGGGGACGGAGTCACCTAGTGCAG”, the binding signal was 8040 fluorescence intensity (a.u.).
Consider “AATGTGGGAGAAGGGGAGGAGAGAGGGGAGGGGAGGGGACCGGAGTCACCTAGTGCAG”, for which the binding signal was 16500 fluorescence intensity (a.u.).
Next, “GTCCAAGTTTGCCTTTCTCACTGGGGAGCGGGTGGGCTGTCGGAGTCACCTAGTGCAG”: 21000 fluorescence intensity (a.u.); “TGGAGGGGAGTGGGATCGCGATCACGGGTGGGGCGTCGGACGGAGTCACCTAGTGCAG”: 13100 fluorescence intensity (a.u.).
Next, “GGTGGGTTTCGTGGTACGGCTCGCTCTCGTGGTGGGGAATCGGAGTCACCTAGTGCAG”: 19700 fluorescence intensity (a.u.).
As for “CGAGTCTTTTGTGCGGGTGGTTGGGGCGTGGGCGGTGGCGCGGAGTCACCTAGTGCAG”, the binding signal is 23100 fluorescence intensity (a.u.).
Under “CTGGTGGTCGGTTCAGTCGGGCGGGCGGGCGGGCTCACCGCGGAGTCACCTAGTGCAG” stands 22800 fluorescence intensity (a.u.); under “CGTTATTCCGCTGTTGTTTTTTTTTTCTTTTGTAAGTATGCGGAGTCACCTAGTGCAG”, 17500 fluorescence intensity (a.u.).
Next, “GACATATTTTTTTCTCCTCTCTTTTTTCATTTGTTTTTTTCGGAGTCACCTAGTGCAG”: 11600 fluorescence intensity (a.u.).
Next, “CCACACCACAGTCGCCTCTCTCCTCTTTCACCGAGAAGCGCGGAGTCACCTAGTGCAG”: 8150 fluorescence intensity (a.u.).
As to “TACTGGTCGTCTGGTCTACTCCGTCTCTCCTCTTCTCTCCCGGAGTCACCTAGTGCAG”, the binding signal is 12200 fluorescence intensity (a.u.).
Next, “GCCATGAAACCTCCTTTGCTCACTGCTTTGGAACCATACTCGGAGTCACCTAGTGCAG”: 9020 fluorescence intensity (a.u.); “CCTTTTGTCAGTCTAGCCAAAGATCTAGGATCTTCAACACCGGAGTCACCTAGTGCAG”: 8100 fluorescence intensity (a.u.); “TAGTGGTGGTCTTGATTCCTGACATAGCAGACGCATCTGACGGAGTCACCTAGTGCAG”: 10500 fluorescence intensity (a.u.).
Next, “TGTTGTTATGTTTTTGTCATGATCTCACAAGCAATGTACACGGAGTCACCTAGTGCAG”: 11000 fluorescence intensity (a.u.).
Under “ATTGTTTTTTTTCTTTCTTTTTGCAAATCTCGCTTCGCTTCGGAGTCACCTAGTGCAG” stands 8540 fluorescence intensity (a.u.).
Turning to “TAAGGGATGGGATGGTTGGCTTGGATCGAGTATATTTCTTCGGAGTCACCTAGTGCAG”, the binding signal was 18900 fluorescence intensity (a.u.).
Under “AAGATTCTTCTCTTCGTCGACGACCCGGCCTCTCGCTCTCCGGAGTCACCTAGTGCAG” stands 9630 fluorescence intensity (a.u.); under “GGGCTGACGGGTGGGGTCCATGTTGTTTTCCTCTTAGGCACGGAGTCACCTAGTGCAG”, 23000 fluorescence intensity (a.u.); under “TGCAGATATTGGCATCGATTGCTCACTTCAGGTGATTTTTCGGAGTCACCTAGTGCAG”, 8060 fluorescence intensity (a.u.).
Under “ATTTGATCCTCTTTTTTCAACTTTGCTTATTTGACCCTTCCGGAGTCACCTAGTGCAG” stands 11100 fluorescence intensity (a.u.).
